This passage reports inhibition results from ChEMBL document CHEMBL1961873, “Compounds: GSK PKIS; Assays: Nanosyn kinase panel” (2012).

The inhibition is the drop in the measured response relative to a control, in per cent.

Assay [1] has as its target Sphingosine kinase 1 (Homo sapiens) (UniProt Q9NYA1). To be noted: at 1 µM.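 Note: mean SPHK1 inhibition value reported from the GSK PKIS kinase panel screen.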
The target in assay [2] is T1, Sphingosine kinase 2 (Homo sapiens) (UniProt Q9NRA0).
T1 sequence (whole entry): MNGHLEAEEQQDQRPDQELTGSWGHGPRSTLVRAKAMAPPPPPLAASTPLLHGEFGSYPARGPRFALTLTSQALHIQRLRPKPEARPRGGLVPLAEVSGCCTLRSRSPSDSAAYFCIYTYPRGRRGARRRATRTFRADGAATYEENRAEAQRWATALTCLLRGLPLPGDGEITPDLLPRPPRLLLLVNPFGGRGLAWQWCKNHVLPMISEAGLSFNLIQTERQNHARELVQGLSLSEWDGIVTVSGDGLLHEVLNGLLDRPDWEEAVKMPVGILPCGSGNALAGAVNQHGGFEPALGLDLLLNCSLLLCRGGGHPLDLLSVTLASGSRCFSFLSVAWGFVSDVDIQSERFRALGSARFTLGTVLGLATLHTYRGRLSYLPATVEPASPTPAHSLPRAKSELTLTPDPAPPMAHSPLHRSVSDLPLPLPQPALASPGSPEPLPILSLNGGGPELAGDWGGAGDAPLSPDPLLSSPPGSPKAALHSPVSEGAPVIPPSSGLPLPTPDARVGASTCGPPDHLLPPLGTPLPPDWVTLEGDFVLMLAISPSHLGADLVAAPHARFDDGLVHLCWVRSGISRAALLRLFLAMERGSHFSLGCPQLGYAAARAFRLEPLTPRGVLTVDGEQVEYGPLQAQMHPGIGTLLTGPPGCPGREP
To be noted: at 0.1 µM.

Assay [3] addresses T1, Sphingosine kinase 2 (Homo sapiens). The settings on record: at 1 µM.
The target of assay [4] is Casein kinase II subunit alpha (Homo sapiens) (UniProt P68400). The settings on record: at 0.1 µM.
For assay [5] the target is unchanged. The settings on record: at 1 µM.
The target of assay [6] is T2, Inhibitor of nuclear factor kappa-B kinase subunit alpha (Homo sapiens) (UniProt O15111).
T2 sequence (whole entry): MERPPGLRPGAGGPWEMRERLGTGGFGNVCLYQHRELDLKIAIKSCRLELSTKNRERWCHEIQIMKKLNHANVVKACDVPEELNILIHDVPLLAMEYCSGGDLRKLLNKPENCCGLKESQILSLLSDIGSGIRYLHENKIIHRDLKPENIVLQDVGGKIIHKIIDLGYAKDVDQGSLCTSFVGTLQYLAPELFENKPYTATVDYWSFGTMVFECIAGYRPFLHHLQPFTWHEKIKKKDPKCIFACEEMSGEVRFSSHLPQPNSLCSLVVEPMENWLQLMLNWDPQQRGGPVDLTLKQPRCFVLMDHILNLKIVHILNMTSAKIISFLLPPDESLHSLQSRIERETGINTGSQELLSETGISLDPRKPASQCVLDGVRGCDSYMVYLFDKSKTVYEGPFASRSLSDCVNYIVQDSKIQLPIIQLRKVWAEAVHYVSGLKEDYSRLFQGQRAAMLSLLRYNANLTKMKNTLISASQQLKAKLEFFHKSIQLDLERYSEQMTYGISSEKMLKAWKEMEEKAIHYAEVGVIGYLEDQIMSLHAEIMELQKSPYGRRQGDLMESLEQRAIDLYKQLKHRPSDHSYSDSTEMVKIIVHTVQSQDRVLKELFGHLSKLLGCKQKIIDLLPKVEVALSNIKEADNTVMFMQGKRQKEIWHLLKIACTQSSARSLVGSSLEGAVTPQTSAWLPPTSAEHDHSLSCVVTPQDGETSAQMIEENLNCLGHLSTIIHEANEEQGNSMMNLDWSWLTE
The settings on record: at 0.1 µM.

Assay [7] addresses T2, Inhibitor of nuclear factor kappa-B kinase subunit alpha (Homo sapiens). The settings on record: at 1 µM.
Assay [8] has as its target T3, Inhibitor of nuclear factor kappa-B kinase subunit beta (Homo sapiens) (UniProt O14920).
T3 sequence (whole entry): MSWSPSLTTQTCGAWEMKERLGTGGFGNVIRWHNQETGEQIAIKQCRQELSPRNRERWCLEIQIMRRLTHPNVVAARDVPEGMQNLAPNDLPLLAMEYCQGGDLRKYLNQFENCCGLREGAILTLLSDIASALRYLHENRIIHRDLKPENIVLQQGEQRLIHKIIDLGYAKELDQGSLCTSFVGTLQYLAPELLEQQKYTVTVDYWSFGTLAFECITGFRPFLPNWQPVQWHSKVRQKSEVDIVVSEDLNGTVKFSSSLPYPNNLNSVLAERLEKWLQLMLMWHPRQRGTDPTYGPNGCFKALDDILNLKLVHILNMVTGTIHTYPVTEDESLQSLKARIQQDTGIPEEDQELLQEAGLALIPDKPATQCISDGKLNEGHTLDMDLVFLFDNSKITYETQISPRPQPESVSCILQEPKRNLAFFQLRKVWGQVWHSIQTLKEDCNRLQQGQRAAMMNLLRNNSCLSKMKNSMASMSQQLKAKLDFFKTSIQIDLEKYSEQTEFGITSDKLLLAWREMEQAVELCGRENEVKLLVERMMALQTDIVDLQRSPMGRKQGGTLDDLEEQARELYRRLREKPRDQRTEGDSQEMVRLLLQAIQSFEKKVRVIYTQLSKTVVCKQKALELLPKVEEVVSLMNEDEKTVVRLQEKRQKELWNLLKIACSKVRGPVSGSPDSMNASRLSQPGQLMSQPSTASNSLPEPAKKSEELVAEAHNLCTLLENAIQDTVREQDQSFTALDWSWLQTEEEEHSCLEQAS
To be noted: at 0.1 µM.

Assay [9] has as its target T3, Inhibitor of nuclear factor kappa-B kinase subunit beta (Homo sapiens). To be noted: at 1 µM.
For assay [10], the target named is T4, Inhibitor of nuclear factor kappa-B kinase subunit epsilon (Homo sapiens) (UniProt Q14164).
T4 sequence (whole entry): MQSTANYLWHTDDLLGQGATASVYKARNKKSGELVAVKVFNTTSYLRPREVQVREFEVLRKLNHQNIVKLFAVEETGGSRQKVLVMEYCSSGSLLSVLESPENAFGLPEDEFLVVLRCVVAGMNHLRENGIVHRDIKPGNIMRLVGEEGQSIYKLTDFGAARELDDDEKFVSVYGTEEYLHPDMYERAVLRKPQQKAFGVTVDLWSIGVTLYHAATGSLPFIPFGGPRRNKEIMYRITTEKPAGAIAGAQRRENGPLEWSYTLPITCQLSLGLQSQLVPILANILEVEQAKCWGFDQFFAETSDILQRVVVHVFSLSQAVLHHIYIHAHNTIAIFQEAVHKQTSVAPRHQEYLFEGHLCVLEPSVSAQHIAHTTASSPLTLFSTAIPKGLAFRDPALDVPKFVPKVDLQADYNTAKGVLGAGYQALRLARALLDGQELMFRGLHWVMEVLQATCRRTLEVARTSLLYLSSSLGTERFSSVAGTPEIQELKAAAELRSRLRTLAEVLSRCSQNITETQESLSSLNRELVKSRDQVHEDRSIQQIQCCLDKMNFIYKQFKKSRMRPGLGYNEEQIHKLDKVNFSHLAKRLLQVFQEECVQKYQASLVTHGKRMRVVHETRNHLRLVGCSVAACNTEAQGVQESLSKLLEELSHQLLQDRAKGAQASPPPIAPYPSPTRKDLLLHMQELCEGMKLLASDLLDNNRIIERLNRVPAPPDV
To be noted: at 0.1 µM.

Assay [11] deals with T4, Inhibitor of nuclear factor kappa-B kinase subunit epsilon (Homo sapiens). The settings on record: at 1 µM.
Assay [12] concerns the target T5, Serine/threonine-protein kinase Nek1 (Homo sapiens) (UniProt Q96PY6).
T5 sequence (whole entry): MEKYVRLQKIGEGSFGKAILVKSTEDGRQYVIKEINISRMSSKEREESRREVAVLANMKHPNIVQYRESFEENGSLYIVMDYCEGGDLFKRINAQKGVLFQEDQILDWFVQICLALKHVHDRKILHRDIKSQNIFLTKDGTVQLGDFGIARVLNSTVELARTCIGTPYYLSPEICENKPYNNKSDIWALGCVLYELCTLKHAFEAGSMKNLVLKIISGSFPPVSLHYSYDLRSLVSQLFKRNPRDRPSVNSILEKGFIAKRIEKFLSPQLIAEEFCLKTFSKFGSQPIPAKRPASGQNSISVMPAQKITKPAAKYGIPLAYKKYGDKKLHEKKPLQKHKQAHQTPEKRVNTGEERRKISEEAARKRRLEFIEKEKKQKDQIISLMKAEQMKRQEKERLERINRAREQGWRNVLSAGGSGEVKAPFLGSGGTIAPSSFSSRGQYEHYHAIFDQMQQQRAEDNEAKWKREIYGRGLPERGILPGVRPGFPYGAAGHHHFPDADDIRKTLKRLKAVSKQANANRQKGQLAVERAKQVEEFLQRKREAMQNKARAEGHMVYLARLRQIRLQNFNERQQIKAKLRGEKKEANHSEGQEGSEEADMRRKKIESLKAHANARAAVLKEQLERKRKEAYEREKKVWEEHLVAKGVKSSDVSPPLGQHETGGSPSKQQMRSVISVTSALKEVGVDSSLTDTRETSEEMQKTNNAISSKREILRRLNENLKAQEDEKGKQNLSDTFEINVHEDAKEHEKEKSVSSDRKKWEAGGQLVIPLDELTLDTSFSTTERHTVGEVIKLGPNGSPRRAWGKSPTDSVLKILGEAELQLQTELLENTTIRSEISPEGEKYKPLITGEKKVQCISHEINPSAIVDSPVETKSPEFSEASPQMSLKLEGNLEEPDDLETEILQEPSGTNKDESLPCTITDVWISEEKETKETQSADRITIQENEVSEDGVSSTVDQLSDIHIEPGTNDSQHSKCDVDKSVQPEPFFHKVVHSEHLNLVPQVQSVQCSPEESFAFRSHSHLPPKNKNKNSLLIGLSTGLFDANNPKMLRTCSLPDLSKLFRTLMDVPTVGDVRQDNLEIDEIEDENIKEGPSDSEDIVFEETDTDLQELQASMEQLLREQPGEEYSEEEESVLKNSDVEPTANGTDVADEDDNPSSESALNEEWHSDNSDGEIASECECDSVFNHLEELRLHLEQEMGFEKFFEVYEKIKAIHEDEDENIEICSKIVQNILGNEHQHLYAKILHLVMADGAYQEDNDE
The settings on record: at 0.1 µM.

Assay [13] concerns the target T5, Serine/threonine-protein kinase Nek1 (Homo sapiens). The settings on record: at 1 µM.
Assay [14] concerns the target T6, Serine/threonine-protein kinase Nek2 (Homo sapiens) (UniProt P51955).
T6 sequence (whole entry): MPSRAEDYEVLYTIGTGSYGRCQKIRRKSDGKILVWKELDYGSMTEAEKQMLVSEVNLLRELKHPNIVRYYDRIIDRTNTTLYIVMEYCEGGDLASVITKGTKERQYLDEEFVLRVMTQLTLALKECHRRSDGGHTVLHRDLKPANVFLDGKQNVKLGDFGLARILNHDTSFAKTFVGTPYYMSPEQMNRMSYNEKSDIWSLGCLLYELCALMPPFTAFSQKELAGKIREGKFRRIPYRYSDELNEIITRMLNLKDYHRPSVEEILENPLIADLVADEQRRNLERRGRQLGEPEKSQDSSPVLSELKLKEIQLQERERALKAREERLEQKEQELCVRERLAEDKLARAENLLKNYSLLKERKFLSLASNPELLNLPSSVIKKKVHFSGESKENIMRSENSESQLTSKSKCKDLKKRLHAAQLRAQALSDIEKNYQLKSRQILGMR
The settings on record: at 0.1 µM.

Assay [15] concerns the target T6, Serine/threonine-protein kinase Nek2 (Homo sapiens). To be noted: at 1 µM.
The target in assay [16] is Serine/threonine-protein kinase Nek6 (Homo sapiens) (UniProt Q9HC98). To be noted: at 0.1 µM.
The target is the same in assay [17]. To be noted: at 1 µM.
In assay [18] the target is Serine/threonine-protein kinase Nek7 (Homo sapiens) (UniProt Q8TDX7). The settings on record: at 0.1 µM.
For assay [19] the target is unchanged. To be noted: at 1 µM.
Assay [20] has as its target T7, Serine/threonine-protein kinase Nek9 (Homo sapiens) (UniProt Q8TD19).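 Note: reported value is the mean percent inhibition of NEK9.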
T7 sequence (whole entry): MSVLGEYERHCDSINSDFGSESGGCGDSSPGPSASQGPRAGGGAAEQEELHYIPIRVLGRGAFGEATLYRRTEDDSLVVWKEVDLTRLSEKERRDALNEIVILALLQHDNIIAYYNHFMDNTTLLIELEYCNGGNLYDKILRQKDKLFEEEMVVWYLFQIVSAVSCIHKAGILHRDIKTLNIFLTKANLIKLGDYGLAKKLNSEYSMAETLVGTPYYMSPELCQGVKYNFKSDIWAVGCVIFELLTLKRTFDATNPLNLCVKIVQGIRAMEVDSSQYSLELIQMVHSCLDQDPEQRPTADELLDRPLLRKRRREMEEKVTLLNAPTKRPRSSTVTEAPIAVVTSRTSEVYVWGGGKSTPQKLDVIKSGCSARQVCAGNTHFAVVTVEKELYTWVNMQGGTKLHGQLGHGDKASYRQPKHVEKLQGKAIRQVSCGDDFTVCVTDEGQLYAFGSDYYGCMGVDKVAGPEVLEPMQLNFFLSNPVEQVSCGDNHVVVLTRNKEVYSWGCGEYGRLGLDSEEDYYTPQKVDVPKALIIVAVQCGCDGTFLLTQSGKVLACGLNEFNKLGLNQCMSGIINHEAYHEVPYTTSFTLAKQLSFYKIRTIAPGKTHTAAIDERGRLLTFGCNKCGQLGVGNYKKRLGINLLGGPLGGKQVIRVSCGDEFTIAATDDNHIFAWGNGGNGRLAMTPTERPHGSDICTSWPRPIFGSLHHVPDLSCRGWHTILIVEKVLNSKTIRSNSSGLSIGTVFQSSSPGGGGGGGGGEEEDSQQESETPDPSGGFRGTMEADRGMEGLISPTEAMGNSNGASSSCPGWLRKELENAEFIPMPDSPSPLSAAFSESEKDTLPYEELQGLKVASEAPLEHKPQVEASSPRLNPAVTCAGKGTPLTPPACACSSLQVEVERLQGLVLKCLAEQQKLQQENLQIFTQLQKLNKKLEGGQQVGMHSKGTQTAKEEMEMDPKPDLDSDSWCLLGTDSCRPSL
The settings on record: at 0.1 µM.

Serine/threonine-protein kinase Nek7 (Homo sapiens), sequence (Q8TDX7 whole entry, looked up): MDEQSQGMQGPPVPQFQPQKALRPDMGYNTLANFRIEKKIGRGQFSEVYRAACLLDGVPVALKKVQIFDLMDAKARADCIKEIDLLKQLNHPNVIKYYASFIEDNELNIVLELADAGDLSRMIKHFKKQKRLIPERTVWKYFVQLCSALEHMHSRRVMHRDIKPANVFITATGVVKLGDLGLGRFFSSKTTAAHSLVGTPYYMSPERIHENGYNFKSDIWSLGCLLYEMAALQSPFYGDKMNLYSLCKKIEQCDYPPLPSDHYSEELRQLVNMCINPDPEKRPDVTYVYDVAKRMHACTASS
Casein kinase II subunit alpha (Homo sapiens), sequence (P68400 whole entry, looked up): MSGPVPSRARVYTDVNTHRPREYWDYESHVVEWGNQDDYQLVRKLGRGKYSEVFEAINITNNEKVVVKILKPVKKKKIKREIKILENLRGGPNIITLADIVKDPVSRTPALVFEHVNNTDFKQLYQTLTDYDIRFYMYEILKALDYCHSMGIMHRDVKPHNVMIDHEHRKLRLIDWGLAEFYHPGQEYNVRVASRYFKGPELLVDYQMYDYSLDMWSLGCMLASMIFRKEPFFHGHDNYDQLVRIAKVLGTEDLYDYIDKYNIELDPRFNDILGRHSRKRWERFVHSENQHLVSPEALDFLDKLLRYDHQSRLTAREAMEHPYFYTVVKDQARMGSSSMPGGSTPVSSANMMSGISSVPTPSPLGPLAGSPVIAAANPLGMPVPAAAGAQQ
Serine/threonine-protein kinase Nek6 (Homo sapiens), sequence (Q9HC98 whole entry): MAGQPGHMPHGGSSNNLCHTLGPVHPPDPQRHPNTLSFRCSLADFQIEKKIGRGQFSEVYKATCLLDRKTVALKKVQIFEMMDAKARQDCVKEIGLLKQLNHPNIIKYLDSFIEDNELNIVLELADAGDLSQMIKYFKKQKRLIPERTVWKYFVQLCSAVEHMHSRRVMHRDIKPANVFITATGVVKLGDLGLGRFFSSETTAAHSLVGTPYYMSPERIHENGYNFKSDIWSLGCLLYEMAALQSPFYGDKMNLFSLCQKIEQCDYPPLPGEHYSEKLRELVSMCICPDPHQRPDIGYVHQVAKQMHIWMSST
Sphingosine kinase 1 (Homo sapiens), sequence (Q9NYA1 whole entry): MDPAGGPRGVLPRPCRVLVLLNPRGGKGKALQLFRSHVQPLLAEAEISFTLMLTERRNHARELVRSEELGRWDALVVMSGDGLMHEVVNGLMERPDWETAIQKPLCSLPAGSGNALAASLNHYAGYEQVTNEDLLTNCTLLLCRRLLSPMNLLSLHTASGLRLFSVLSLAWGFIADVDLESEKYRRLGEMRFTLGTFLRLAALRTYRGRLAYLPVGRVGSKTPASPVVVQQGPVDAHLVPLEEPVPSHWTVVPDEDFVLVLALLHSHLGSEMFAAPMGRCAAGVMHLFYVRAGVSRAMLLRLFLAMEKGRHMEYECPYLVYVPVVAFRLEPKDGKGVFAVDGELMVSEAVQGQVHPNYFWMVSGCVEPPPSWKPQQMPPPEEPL

Regarding `CCc1ccc(Oc2nccc(-c3c(-c4ccc(F)cc4)ncn3C3CCNCC3)n2)cc1`, the inhibition in assay [1] is 11.5%; in [2] it was 1.25%; in assay [3] it was 0.72%; in [4] it was 3.17%; in assay [5], 4.14%; in assay [6], -3.32%. In addition, the inhibition in [7] is -1.04%; in [8], 3.54%; in [9], 4.07%; in [10] it was 8.2%; in assay [11], 6.86%; in [12], 2.27%. Besides, the inhibition in assay [13] was 1.69%; in assay [14] it was 4.75%; in assay [15], 2.36%; in assay [16], 2.41%; in assay [17], 0.8%; in assay [18], 2.65%. Further, the inhibition in assay [19] is 5.98%; in assay [20] it was -0.95%.
